# Bioassay records: PubChem, National Center for Advancing Translational Sciences (NCATS)
# TbPYK inhibitor – qHTS of Trypanosoma Brucei Inhibitors; pyruvate kinase (Trypanosoma brucei), Q57TT1; TbPYK enzyme, Kinase-Glo Plus ATP luminescence, 45 min; Potency, µM (titrated, usually from 76.8 µM), without a hit: top-dose activity, negative = inhibition, usual class: inhibitors; hit rate 0.12% among 410,000; further: potency means the concentration at half of the fitted maximal effect; on the % scale 0 is the no-effect control and ±100 the full control effect; nearly all actives have a fitted effect of over 50% in size
#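 Quantitative HTS: titrated library compounds versus trypanosomal pyruvate kinase in TEA buffer (pH 7.2) containing KCl, MgCl2, BSA and Tween-20. Reactions were initiated with ADP, 130 uM final. Kinase-Glo Plus luminescence was read after 45 min at RT.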
# Cycloheximide cs – Cycloheximide Counterscreen for Small Molecule Inhibitors of Shiga Toxin. cell reporter, cycloheximide protein synthesis inhibition counterscreen. max response, %. hit rate 12% among 300,000. AID 2314, 2010; in the data active means max response mostly above about 13%, no sharp cut-off; inactive means mostly below about 14%; further: read at 38.3 µM for the half of the compounds with a filed dose; 0% is about no effect
# Giardia FBPA inh – qHTS Assay for Inhibitors of Fructose-1,6-bisphosphate Aldolase from Giardia Lamblia | hit rate 0.71% among 290,000 | purified Giardia FBPA | AID 2451, 2010 | Potency, µM (highest dose often 59.6 µM), for the others: at the top dose activity, negative = inhibition, most hits filed as inhibitors; further: potency means the concentration at half of the fitted maximal effect; on the % scale 0 is the no-effect control and ±100 the full control effect; nearly all actives have a fitted effect of over 55% in size
# Target sequence (A8B2U2 whole entry, looked up): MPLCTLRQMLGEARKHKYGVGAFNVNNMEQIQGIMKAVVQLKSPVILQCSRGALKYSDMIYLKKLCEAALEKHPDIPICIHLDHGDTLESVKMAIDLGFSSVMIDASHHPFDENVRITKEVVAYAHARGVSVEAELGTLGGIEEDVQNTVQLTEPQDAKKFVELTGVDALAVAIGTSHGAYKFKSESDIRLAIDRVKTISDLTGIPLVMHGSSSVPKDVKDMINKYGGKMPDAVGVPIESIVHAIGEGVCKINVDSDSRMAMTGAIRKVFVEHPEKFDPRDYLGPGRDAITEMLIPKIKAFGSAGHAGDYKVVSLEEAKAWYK
#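 40 nM FBPA preincubated 10 min at RT with compound (up to 57.5 uM final), then substrate plus GAPDH/TPI/NAD/arsenate coupling and diaphorase/resazurin added. Fluorescence read after 20 min at RT, 525/598 nm.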
# Shiga inhibitor – A qHTS for Small Molecule Inhibitors of Shiga Toxin. Vero cells, Shiga toxin protein synthesis inhibition reporter. inhibition, % at 38.7 µM. hit rate 9.2% among 290,000; in the data active means inhibition mostly above about 28%, no sharp cut-off; inactive means mostly below about 43%; further: 0% is about no effect
# Sm TGR inh – qHTS Assay for the Inhibitors of Schistosoma Mansoni Peroxiredoxins; purified TGR, DTNB reduction, TNB absorbance 405 nm; Potency, µM (titrated, usually from 114 µM), without a hit: at the top dose activity change, negative = inhibition, usual class: inhibitors; hit rate 3% among 360,000; Schistosoma mansoni thioredoxin glutathione reductase (TGR), Q962Y6; further: potency means the concentration at half of the fitted maximal effect; on the % scale 0 is the no-effect control and ±100 the full control effect; nearly all actives have a fitted effect of over 60% in size
#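 Kinetic colorimetric format: TGR-catalysed, NADPH-driven DTNB reduction monitored via TNB absorbance. Enzyme dispensed at 20 nM; compound exposure 15 min at room temperature before reaction start.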
# LmPK inhibitor – qHTS Assay for Inhibitors of Leishmania Mexicana Pyruvate Kinase (LmPK) | Q27686 | purified LmPK, Kinase-Glo ATP luminescence, 1 h | Potency, µM (series often up to 57.5 µM), for the others: top-dose activity change, negative = inhibition, hits mostly inhibitors | hit rate 0.37% among 290,000 | AID 1721, 2009; further: potency means the concentration at half of the fitted maximal effect; on the % scale 0 is the no-effect control and ±100 the full control effect
#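 Kinase-Glo luminescence read after 1 h RT reaction of 0.1 nM LmPK with 0.5 mM PEP and 0.1 mM ADP. Activity scaled between uninhibited and enzyme-free controls.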
# The depositor's hits bear a star; u = inconclusive; x = no result shown; + = active, no number; [ ] = another dose, or the depositor's remark. This is one part of a sample in which hits are shown more often than they occur. Unless noted, the call rests on the fitted dose curve; in most records, active means well fitted curve in the direction sought with a large enough effect; inconclusive means small, poorly fitted or top-dose-only effect, or another doubt; inactive means no such curve, though single readings can be large; an effect the other way counts as inactive or inconclusive.
SMILES,TbPYK inhibitor,Cycloheximide cs,Giardia FBPA inh,Shiga inhibitor,Sm TGR inh,LmPK inhibitor
Cc1cc(N2CCN(c3cccc(C)c3C)CC2)n2cnnc2n1,0%,x,x,x,-10%,x
CCC(=O)N1CCc2cc(Br)cc(S(=O)(=O)CCC(=O)NCc3ccc(F)cc3)c21,1%,x,x,x,-20%,x
OC1OC[C@@H](O)[C@H](O)[C@@H]1O (some centres not stated),3%,x,x,x,x,x
CCC(=O)N1CCc2cc(S(=O)(=O)NCCC(=O)Nc3ccc(OC)c(OC)c3)ccc21,5%,x,x,x,2%,x
COC(=O)c1ccc(CSc2ccc3nnc(-c4ccc(OC)cc4)n3n2)o1,x,6,4%,-16,u,-5%
COc1cc(CC(=O)Nc2cccc(SC)c2)cc(OC)c1OC,-5%,1,-1%,23,-3%,1%
C=CCOc1c(CNc2ccc(C(=O)O)cc2)cccc1OC,-8%,-2,u,-1,-1%,0%
O=C(c1ccccc1)N1CCN(Cc2ccccc2)CC1,16%,-3,-22%,-2,-1%,-4%
CCOc1ccc(N2C(=O)c3ccccc3NC2(C)CC)cc1 (configuration not stated),6%,x,x,x,-5%,x
CCOC(=O)C1(Cc2ccccc2Cl)CCN(C(=O)c2cnccn2)CC1,0%,50*,-3%,94*,9%,-5%
COc1ccc(Cl)cc1NC(=O)c1cccc(-n2cnnn2)c1,-3%,x,x,x,0%,x
C/C(=N\Nc1cc(-c2ccccc2)nc(-c2ccccc2)n1)c1ccc(O)c(C)c1,-4%,20*,-1%,73*,10%,3%
O=C(Nc1nnc(-c2ccc3c(c2)CCCC3)o1)c1ccccc1,1%,20*,24%,+,6%,-1%
O=C(NC1CCCCCC1)c1ccc(CS(=O)Cc2ccccc2Cl)o1 (configuration not stated),3%,4,8%,2,32µM*,2%
COC(=O)c1c(NC(=O)CCl)sc(C(=O)N2CCOCC2)c1C,4%,-10,-3%,-17,32µM*,1%
CCCNC(=O)c1ccccc1NC(=O)c1ccc(CSc2ccccc2)cc1,-13%,17*,-9%,26*,2%,2%
CCCCC(=O)Nc1nnc(SCC(=O)Nc2ccc(OC)cc2)s1,-1%,41*,2%,93*,-15%,2%
CC(C)(C)/C(O)=C/c1nc2ccccc2oc1=O,3%,4,-1%,-7,-1%,2%
COc1ccc(CN2CCN(CCCc3ccccc3)C(CCO)C2)c(O)c1 (configuration not stated),4%,1,0%,-7,u,-1%
COc1ccc(-c2coc3c2c(C)cc2oc(=O)c(CC(=O)O)c(C)c23)cc1,1%,x,x,x,9%,x
COCCNc1nc(NCCN2CCNC2=O)c2sc(-c3ccccc3)cc2n1,2%,x,x,x,x,x
CCC(=O)O[C@@]1(C(=O)CCl)C(C)CC2C3CCC4=CC(=O)C=C[C@@]4(C)[C@]3(F)C(O)C[C@]21C (some centres not stated),-4%,x,-4%,x,x,x
CCOc1ccc(C(=O)N2CCn3c2nc2ccccc23)cc1,-5%,-1,0%,-4,45µM*,-1%
CC(C)(C)C(=O)NNC(=O)c1cc(C(C)(C)C)nn1Cc1ccccc1,-1%,-3,-2%,-5,9%,2%
CCN(CC)Cc1cc(C(C)=O)ccc1OCC(C)C,1%,4,12%,-18,18µM*,9%
SMILES,TbPYK inhibitor,Cycloheximide cs,Giardia FBPA inh,Shiga inhibitor,Sm TGR inh,LmPK inhibitor
CC1=NN(C(=O)c2ccc(C)o2)C(O)(c2ccccc2)C1 (configuration not stated),-4%,30*,5%,+,2%,-1%
c1ccc2nc(-c3ccncc3)ccc2c1,-1%,34*,0%,84*,12%,-20%
O=C(CCSc1ccccc1)N1CCCC1,5%,46*,5%,79*,8%,-10%
COc1ccc(Cn2c(C)ccc2C)cc1,-1%,-5,-10%,-22,32µM*,1%
CCCCN1CC(c2nc3ccccc3n2CCCCOc2ccccc2C)CC1=O (configuration not stated),1%,x,x,x,0%,x
Cc1ccccc1CSc1nc2ccsc2c(=O)n1CCC(C)C,0%,x,x,x,1%,x
O=C(Nc1cnc2sccn2c1=O)c1ccccc1Cl,-8%,40*,1%,65,-32%,u
O=C(Nc1cc2c(cc1C(=O)O)OCCCO2)c1ccc(F)cc1F,1%,17*,-2%,45,-7%,-2%
COc1cccc(-n2cc(C(=O)NCc3ccccc3OC)c3ccccc3c2=O)c1,2%,x,x,x,-10%,x
Cn1c(=NC(=O)CS(=O)(=O)c2ccccc2)sc2cc([N+](=O)[O-])ccc21,-4%,x,x,x,-5%,x
CCC1Oc2ccccc2C(=O)N(CC(=O)c2ccc3c(c2)OCCO3)C1=O (configuration not stated),0%,34*,x,46,-15%,4%
CCOC(=O)c1c(C)nc(C(Cl)(Cl)Cl)nc1N,2%,18*,u,56*,x,-4%
CCn1c(SCC(=O)NC(=O)Nc2ccc3c(c2)OCCO3)nnc1-c1cccs1,6%,18*,-1%,46,4%[11.4 µM],14%
COCCNC(=O)NC12CC3CC(CC(C3)C1)C2,1%,-3,3%,-3,2%,0%
COc1cc(NC(=O)C2=COCCO2)c(OC)cc1Cl,-23%,x,x,x,3%,x
CCNC(=S)NNC(=O)c1nn(C)c(C)c1Cl,3%,26,1%,82*,1%,1%
CCc1ccc(NC(=S)N2CCC(NC(=O)C3CCCCC3)CC2)cc1,-2%,-1,10%,-12,4%,3%
COc1cccc(/C=N/NC(=O)C(=O)N2CCCC2)c1O,-1%,61*,17%,+,2%,-13%
Cc1cc(C(=O)CCl)c(C)n1-c1ccon1,-22%,15,-2%,7,11µM*,-8%
Cc1ccc(C(=O)OCc2nnc(-c3ccccc3)o2)o1,1%,25*,-3%,34,6%,-4%
O=S(=O)(Cc1noc(-c2ccc(Cl)cc2)n1)Cc1ccco1,0%,-2,-1%,-14,50µM*,1%
O=C(CSc1nnnn1-c1ccccc1)N1N=CCC1c1ccccc1 (configuration not stated),0%,10,0%,12,0%,5%
O=C(N[C@@H](Cc1ccccc1)C(=O)O)c1ccncc1,0%,-1,3%,-16,-33%,0%
COc1ccc(-c2nc(-c3ccc(O)cc3O)cs2)cc1OC,-5%,30*,-1%,55*,2%[57.1 µM],4%
